Screening data (PubChem)
ATXN viability = cell viability loss in ATXN counter-screen; Potency, µM (titrated, usually from 56.7 µM), most hits filed as cytotoxic; actives 0.49% (n = 400,000); S2 cells (HEK-293 line with an ATXN2-luciferase reporter) viability, CellTiter-Fluor protease fluorescence, 24 h; also: nearly all actives have a fitted effect of over 40% in size
ATXN2 expr inh = reduces ATXN2 reporter expression in HEK-293 cells. HEK-293 ATXN2-luciferase reporter, luminescence, 24 h. Potency, µM (doses to about 57 µM), without a hit: at the highest dose activity change, negative = inhibition, actives largely listed as inhibitors. actives 0.72% (n = 360,000). AID 1745845; also: % is scaled to controls: 0 for no effect and ±100 for the full control effect; nearly all actives have a fitted effect of over 55% in size
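ATXN2-luciferase reporter cells (luciferase flanked by upstream and downstream ATXN2 gene portions) were treated 24 h at 37 °C with compounds at up to 57 uM. SteadyGlo luminescence gave expression; GF-AFC fluorescence gave viability.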
HT1080-NT tox = kills 2HG-producing HT-1080-NT fibrosarcoma cells; Potency, µM (doses to about 46.1 µM), for inactives: top-dose activity, negative = less viability, most hits filed as cytotoxic; actives 1.6% (n = 360,000); HT-1080-NT fibrosarcoma viability, CellTiter-Glo ATP luminescence, 48 h;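 also: NT is the 2HG producing partner of a matched IDH1 knockdown line; 0% = DMSO-treated cells and -100% = media-only wells without cells; nearly all actives have a fitted effect of over 55% in size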
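HT-1080-NT fibrosarcoma cells (2HG-overproducing), 750 cells/well in RPMI with 5% FBS, dosed after 2 h and incubated 48 h at 37C. CellTiter-Glo luminescence normalized to DMSO and no-cell wells; concentration-response curves fitted and classed.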
KB-V1 cytotox = kills drug-selected multidrug resistant KB-V1 cells; KB-V1 MDR cells viability, CellTiter-Glo, 72 h; Potency, µM (titrated, usually from 46.1 µM), most hits filed as cytotoxic; actives 3.4% (n = 400,000); AID 1347076; also: % is scaled to controls: 0 for no effect and ±100 for the full control effect; nearly all actives have a fitted effect of over 60% in size
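Luminescent ATP read-out (CellTiter-Glo, 10 min) measures survival of drug-selected KB-V1 MDR cells after 72 h, 37 degrees C compound exposure. Medium: phenol-red-free DMEM, 10% FBS. Values from fitted concentration-response curves.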
KB-3-1 cytotox = kills parental KB-3-1 adenocarcinoma cells; Potency, µM (series often up to 46.1 µM), most hits filed as cytotoxic; KB-3-1 viability, CellTiter-Glo ATP luminescence, 72 h; actives 1.4% (n = 400,000); AID 1347075; also: % is scaled to controls: 0 for no effect and ±100 for the full control effect; nearly all actives have a fitted effect of over 60% in size
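Screening of KB-3-1 cells (DMEM, 10% FBS, phenol-red free) ran from lowest to highest compound concentration; after 72 h at 37 °C viability was read luminescently and curves fitted.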
HT1080 IDH1KD tx = toxicity to HT-1080 IDH1 knockdown cells (counter line) | HT-1080 IDH1 knockdown viability, ATP luminescence, 48 h | Potency, µM (top dose mostly 46.1 µM), without a hit: at the top dose activity, negative = toxicity, hits mostly cytotoxic | actives 2% (n = 360,000) | AID 686971;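 also: 0% = DMSO wells and -100% = cell-free medium wells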
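% activity derives from luminescence (CellTiter-Glo), normalised to DMSO and no-cell wells. HT-1080-IDH1KD cells, 750/well, had 48 h compound exposure at 37 °C.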
* hit, by the source's call; i = inactive; ? = inconclusive; · = no result given. Most compounds without a hit are left out; they make up all but 6.2% or so of the library. Calls follow the shape of the dose curve; as a rule, active = well fitted curve in the direction sought with a large enough effect; inconclusive = small, poorly fitted or top-dose-only effect, or another doubt; inactive = no such curve, though single readings can be large; an effect the other way counts as inactive or inconclusive. Potency is read from the fitted curve at half-maximal effect.

SMILES	ATXN viability	ATXN2 expr inh	HT1080-NT tox	KB-V1 cytotox	KB-3-1 cytotox	HT1080 IDH1KD tx
Cc1ccccc1NC(=O)c1ccc(CN(c2ccccc2)S(=O)(=O)c2ccccc2)cc1	i	-16%	-9%	10µM*	i	-17%
O=C(c1cc(-c2ccccc2)nn1-c1ccccc1)N1CCN(S(=O)(=O)c2ccc(F)cc2)CC1	i	6%	0%	?	i	-1%
CCOC(=O)/C=C/C(=O)Nc1ccc(Oc2ccccc2)cc1	?	?	7.3µM*	i	i	16µM*
COc1ccc2cc(C(=O)C3CCCN(Cc4cnc(C)s4)C3)ccc2c1 (centres undefined)	i	?	?	9.2µM*	?	-26%
O=c1[nH]c2ccccc2nc1N1CCOCC1	i	5%	?	i	i	12%
O=S(=O)(c1cccs1)N1CCN(CC(O)COc2cc(Cl)ccc2Cl)CC1 (centres undefined)	i	-39%	-25%	8.2µM*	?	?
N#C/C(=C(/O)CCl)c1nc2c(s1)CCc1ccccc1-2	i	-49%	?	15µM*	4.1µM*	?
Cc1c(CCO)sc[n+]1CCc1ccccc1	·	·	·	i	i	·
CCN(CC)c1ccc(/C=C/C2=C3C=CC=CC3NC=C2)cc1 (centres undefined)	·	·	·	i	?	·
O=C(CSCC(=O)Nc1ccccc1)N/N=C/c1c(O)ccc2ccccc12	i	3.2µM*	3.2µM*	?	?	1.6µM*
CCOCc1cnc(C)nc1NCC(=O)c1c(C)[nH]c2ccccc12	i	-7%	-6%	i	23µM*	-9%
O=S1(=O)CCOC[C@H](Cc2ccccc2)N1Cc1cccc(C(F)(F)F)c1	i	-14%	-28%	?	i	0%
CC(C)c1ccc(NC(=O)CSC2=Nc3ccccc3C3=NC(CC(=O)NCc4ccco4)C(=O)N23)cc1 (centres undefined)	·	·	·	i	i	·
COc1ccc(NC(=O)c2ccc(NC(=O)c3cccs3)cc2)cc1	?	?	?	i	i	?
OC1(c2cccnc2)CCN(Cc2ccc3c(c2)CN(Cc2cccc(C(F)(F)F)c2)CCO3)CC1	i	·	·	·	·	·
CC(C)CC(N)c1csc(NC(=O)Nc2ccccc2C(C)C)n1 (centres undefined)	?	?	?	?	i	?
O=C(Nc1cccc(Br)c1)c1ccn[nH]1	·	·	9%	?	11µM*	-1%
O=S(=O)(c1ccc(Cl)cc1Br)N1CCCCC1	i	-13%	0%	18µM*	?	-29%
Cc1ccc2c(c1C)-c1c(ccc(C)c1C)C(=O)C2=O	?	?	5.8µM*	0.65µM*	3.3µM*	10µM*
CSc1ccc(CCNC(=O)c2c(C)oc3ncn(C)c(=O)c23)cc1	i	-3%	·	i	i	·
O=C(c1cccs1)N1CCN(CCCc2ccccc2)CC1	i	-5%	27%	12µM*	i	-1%
O=C(Nc1nc(-c2cccs2)c(-c2cccs2)s1)C1(c2ccccc2)CC1	i	-10%	0%	18µM*	i	-11%
CCOC(=O)c1cc2c(=O)n3ccccc3nc2n(CC2CCCO2)c1=NC(=O)c1ccc(OC)cc1OC (centres undefined)	·	1%	·	i	i	·
Cc1c(NC(=O)COC(=O)/C=C/c2ccc(Cl)cc2)c(=O)n(-c2ccccc2)n1C	i	-11%	6%	i	i	9%
C(=C\c1cnc2ccccc2n1)/c1ccc2c(c1)OCO2	·	·	·	i	?	·
SMILES	ATXN viability	ATXN2 expr inh	HT1080-NT tox	KB-V1 cytotox	KB-3-1 cytotox	HT1080 IDH1KD tx
Cc1nc2ccccc2n1CC(O)COC1CCCCC1 (centres undefined)	i	-8%	-6%	16µM*	i	-1%
Nc1ccccc1SCC(=O)Nc1nc(-c2ccccc2)cs1	i	13%	-8%	?	4.1µM*	?
CC1(C)CCc2cc(O)ccc2O1	·	·	14%	·	·	20%
Cc1cc2c(cc1C)N(Cc1ccc(Cl)cc1)C1=NCCCN12	?	?	26µM*	?	?	?
COCn1cnc(-c2ccccc2)c1-c1ccccc1	i	-5%	2%	i	i	0%
O=C(NC(c1ccc(-c2ccccc2)cc1)c1cnccn1)C1CCN(CCCOc2ccccc2)CC1 (centres undefined)	32µM*	?	?	i	?	9.2µM*
CC(C)C(=O)NNc1ccccc1	i	-1%	?	i	i	-8%
CCSc1nnc(NC(=O)NC(C)(C(F)(F)F)C(F)(F)F)s1	i	-16%	?	i	i	?
COc1cc(-c2noc(CCCC(=O)NCc3ccccc3)n2)cc(OC)c1OC	i	-8%	-20%	6.5µM*	i	?
Cc1ccc(OCCOC(=O)c2cc(S(=O)(=O)N3CCCCC3)ccc2N2CCOCC2)cc1	?	-33%	-1%	2.9µM*	4.6µM*	?
N#CCCN1CCN(C(=S)c2ccc(-c3cc(Cl)ccc3Cl)o2)CC1	?	-15%	-11%	6.5µM*	i	0%
CCC(C(=O)Nc1ccc2c(c1)OCCO2)n1nnc2ccccc2c1=O (centres undefined)	i	9%	-4%	i	i	5%
Cc1cc(-c2ccccc2)nc(N/N=C/c2ccc(O)cc2)n1	i	20%	?	?	21µM*	?
Cc1ccc2c(c1)c(=O)c(S(=O)(=O)c1ccc(F)cc1)cn2CC(=O)Nc1ccc2c(c1)OCO2	i	6%	·	?	i	·
O=C(Nc1ccccc1C(F)(F)F)c1ccc(CN2CCC(Cc3ccccc3)CC2)cc1	i	-16%	16µM*	?	?	23µM*
Cc1ccc2c(c1)c1c3n2CC(=C2C(=O)OC(C)(C)OC2=O)NC3CCC1 (centres undefined)	i	-9%	?	21µM*	i	-26%
CC1(C)CC(=O)C2=C(C1)OC(N)=C(C#N)C2c1cccs1 (centres undefined)	i	-9%	24%	i	i	5%
